Assay results published in PubChem BioAssay (EPA / NIEHS).
Records with an inconclusive call do not appear. Activity calls are given as the source filed them. Rule for the calls: active = hit-call score of the fitted dose curve at least 0.9, where 1 is the maximum; inconclusive = response in the unintended direction; inactive = score below 0.9.

Columns and labels:
[1] = tested on: zebrafish Peroxisome Proliferator-activated Receptor gamma (PPARg), gene 557037; experiment: ATG_zfPPARg_XSP1: Attagene TRANS-FACTORIAL Multi-Species (XSP1) HepG2 Assay for zebrafish Peroxisome Proliferator-activated Receptor gamma (PPARg) (AID 2283801)
Outline: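 HepG2 cells transiently transfected with GAL4-UAS reporter units including a zebrafish PPARg–GAL4 chimera, dosed 24 h with 3 nM 6-alpha-fluorotestosterone present. Reporter mRNA quantified by RT-PCR, FAM labelling, HpaI digestion and capillary electrophoresis; induction versus DMSO.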

[2] = target: mouse Peroxisome Proliferator-activated Receptor gamma (PPARg), Pparg (gene 19016) (UniProt P37238); experiment: ATG_mPPARg_XSP1: Attagene TRANS-FACTORIAL Multi-Species (XSP1) HepG2 Assay for mouse Peroxisome Proliferator-activated Receptor gamma (PPARg) (AID 2283802)
Outline: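 HepG2 cells transiently transfected with GAL4-UAS reporter units driven by mouse PPARg–GAL4 chimera; 3 nM 6-alpha-fluorotestosterone present. After 24 h dosing, reporter mRNA quantified by RT-PCR, fluorescent labelling and capillary electrophoresis; gain of signal versus DMSO.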

[3] = target: Nuclear receptor subfamily 1 group I member 2 (Mus musculus) (UniProt O54915); experiment: ATG_mPXR_XSP1: Attagene TRANS-FACTORIAL Multi-Species (XSP1) HepG2 Assay for mouse Pregnane X Receptor (PXR) (AID 2283803)
Description: ATG_XSP1_multi-species_TRANS is a cell-based, multiplexed assay created by modifying the existing Attagene TRANS-FACTORIAL system to include a panel of nuclear receptors from some or all the following species: human (Homo sapiens), mouse (Mus musculus), frog (Xenopus laevis), zebrafish (Danio rerio), chicken (Gallus gallus), and turtle (Chrysemys picta). The ECOTOX-FACTORIAL format uses HepG2, a human liver cell line, with measurements taken at 24 hours after chemical dosing in a 24-well plate. Xsp1 included 3 nM 6-alpha-fluorotestosterone to partially stimulate the androgen receptor.ATG_mPXR_XSP1 is one of 29 assay components measured or calculated from the ATG_XSP1_multi-species_TRANS assay. It is designed to make measurements of mRNA induction, a form of inducible reporter, as detected with fluorescence intensity signals by Reverse transcription polymerase chain reaction (RT-PCR) and Capillary electrophoresis technology.The assay endpoint ATG_mPXR_XSP1 was analyzed in the positive analysis fitting direction relative to DMSO as the negative control and baseline of activity. Using a type of inducible reporter, measures of mRNA for gain-of-signal activity can be used to understand the reporter gene at the transcription factor-level as they relate to the gene PXR. Furthermore, this assay endpoint can be referred to as a primary readout, because this assay has produced multiple assay endpoints where this one serves a reporter gene function. To generalize the intended target to other relatable targets, this assay endpoint is annotated to the nuclear receptor intended target family, where the subfamily is non-steroidal.
Human liver HepG2 cells are transiently transfected with multiple reporter transcription units (MRTUs) in 6-well plates using FuGene 6 reagent (Roche; 3 ml FuGene/1 mg DNA). The MRTU constructs are regulated by a cis-regulating element (promoter). […] A major difference between the CIS and TRANS system is that in CIS activities of endogenous TFs are measured, whereas the TRANS assay evaluates changes in activities of exogenous, chimeric NR-Gal4 proteins. […] At the end of 24 hour incubation, total RNA was isolated using TriZol reagent (Invitrogen). The isolated RNA is then reverse-transcribed using oligo(dT) primer and Mo-MLV reverse transcriptase (Invitrogen) with DNAse I (Ambion) treatment for 30 min. The one-tenth of the produced cDNA was amplified by PCR using Taq DNA polymerase (Invitrogen) and two reporter sequence-specific primers. The PCR products were fluorescently labeled by primer extension with 6-arboxyfluorescein (6-FAM) 5'-labeled reporter sequence-specific primer (2 min at 95 C, 20 s at 68 C and 10 min at 72 C) and these products were digested with 5U of HpaI (New England Biolabs) for 2h at 37 C. The fragments were purified using Qiaquick PCR columns (Qiagen), analyzed on an ABI 3130xL genetic analyzer (Applied Biosystems) with peak positions identified by using a set of X-rhodamine (ROX)-labeled MapMarker1000 molecular weight standards (BioVentures). The raw capillary electrophoresis data was processed using Attagraph software (Attagene).

[4] = target: frog Thyroid hormone Receptor alpha (TRa), thra-a (gene 397942) (UniProt P15204); experiment: ATG_frTRa_XSP1: Attagene TRANS-FACTORIAL Multi-Species (XSP1) HepG2 Assay for frog Thyroid hormone Receptor alpha (TRa) (AID 2283804)
Outline: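 HepG2 cells transiently transfected with frog TRa-GAL4 chimeric reporter units, dosed 24 hr with 3 nM 6-alpha-fluorotestosterone present; reporter mRNA quantified by RT-PCR, fluorescent labelling and capillary electrophoresis, gain of signal versus DMSO.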

[5] = target: human Thyroid hormone Receptor alpha (TRa), THRA (gene 7067) (UniProt P10827); experiment: ATG_hTRa_XSP1: Attagene TRANS-FACTORIAL Multi-Species (XSP1) HepG2 Assay for human Thyroid hormone Receptor alpha (TRa) (AID 2283805)
Outline: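 HepG2 cells transiently transfected with GAL4-UAS reporter units expressing chimeric NR-Gal4 proteins, dosed 24 hours with 3 nM 6-alpha-fluorotestosterone present. Reporter mRNA measured by RT-PCR and capillary electrophoresis; gain of signal fitted versus DMSO.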

[6] = tested on: turtle Thyroid Hormone Receptor, alpha (TRa), gene 101949057; experiment: ATG_trTRa_XSP1: Attagene TRANS-FACTORIAL Multi-Species (XSP1) HepG2 Assay for turtle Thyroid Hormone Receptor, alpha (TRa) (AID 2283806)
Outline: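 HepG2 cells transiently transfected with GAL4-UAS reporter units and chimeric receptor-Gal4 constructs, with 3 nM 6-alpha-fluorotestosterone present. Reporter mRNA was quantified 24 h after dosing by RT-PCR, 6-FAM labelling and capillary electrophoresis; gain of signal versus DMSO.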

[7] = target: zebrafish Thyroid Hormone Receptor alpha (TRa), thraa (gene 30670) (UniProt Q98867); experiment: ATG_zfTRa_XSP1: Attagene TRANS-FACTORIAL Multi-Species (XSP1) HepG2 Assay for zebrafish Thyroid Hormone Receptor alpha (TRa) (AID 2283807)
Outline: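 HepG2 cells transiently transfected with GAL4-UAS reporter units including a zebrafish TRa–Gal4 chimera, dosed 24 h with 3 nM 6-alpha-fluorotestosterone present. Reporter mRNA quantified by RT-PCR and capillary electrophoresis; gain versus DMSO.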

[8] = target: human Thyroid hormone Receptor beta (TRb), THRB (gene 7068) (UniProt P10828); experiment: ATG_hTRb_XSP1: Attagene TRANS-FACTORIAL Multi-Species (XSP1) HepG2 Assay for human Thyroid hormone Receptor beta (TRb) (AID 2283808)
Outline: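 HepG2 cells transiently transfected with reporter units driving GAL4-UAS reporters for chimeric NR-Gal4 proteins; 24 h chemical exposure with 3 nM 6-alpha-fluorotestosterone present. Reporter mRNA quantified by RT-PCR and capillary electrophoresis, gain of signal versus DMSO.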

[9] = target: zebrafish Thyroid Hormone Receptor beta (TRb), thrb (gene 30607) (UniProt Q9PVE4); experiment: ATG_zfTRb_XSP1: Attagene TRANS-FACTORIAL Multi-Species (XSP1) HepG2 Assay for zebrafish Thyroid Hormone Receptor beta (TRb) (AID 2283809)
Outline: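 HepG2 cells transiently transfected with multiplexed GAL4-UAS reporter units expressing chimeric zebrafish TRb–Gal4. Dosed 24 h with 3 nM 6-alpha-fluorotestosterone present; reporter mRNA measured by RT-PCR, HpaI digestion and capillary electrophoresis; gain of signal versus DMSO.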

[10] = ATG_XTT_Cytotoxicity_XSP1: Cytotoxicity Assessment in the Attagene TRANS-FACTORIAL Multi-Species (XSP1) HepG2 Assay (AID 2283810)
Outline: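 XTT viability readout taken at 24 hours post-dosing in HepG2 liver cells co-treated with 3 nM 6-alpha-fluorotestosterone. Signal loss relative to DMSO controls reflects cytotoxicity.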

Chain of zebrafish Thyroid Hormone Receptor beta (TRb), thrb (gene 30607) (Q9PVE4 whole entry, looked up, the tested form may be a part): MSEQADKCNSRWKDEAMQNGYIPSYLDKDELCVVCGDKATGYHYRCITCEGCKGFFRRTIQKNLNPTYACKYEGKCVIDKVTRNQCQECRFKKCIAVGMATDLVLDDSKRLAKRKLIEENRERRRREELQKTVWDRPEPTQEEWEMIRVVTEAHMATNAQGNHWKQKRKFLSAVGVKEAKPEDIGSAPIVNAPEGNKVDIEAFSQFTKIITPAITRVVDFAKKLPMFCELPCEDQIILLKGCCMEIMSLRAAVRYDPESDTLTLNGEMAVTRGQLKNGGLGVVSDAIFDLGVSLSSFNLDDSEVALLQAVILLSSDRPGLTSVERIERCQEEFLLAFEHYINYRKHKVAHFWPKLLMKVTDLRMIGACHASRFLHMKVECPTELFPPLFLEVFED
Chain of frog Thyroid hormone Receptor alpha (TRa), thra-a (gene 397942) (P15204 whole entry, looked up, the tested form may be a part): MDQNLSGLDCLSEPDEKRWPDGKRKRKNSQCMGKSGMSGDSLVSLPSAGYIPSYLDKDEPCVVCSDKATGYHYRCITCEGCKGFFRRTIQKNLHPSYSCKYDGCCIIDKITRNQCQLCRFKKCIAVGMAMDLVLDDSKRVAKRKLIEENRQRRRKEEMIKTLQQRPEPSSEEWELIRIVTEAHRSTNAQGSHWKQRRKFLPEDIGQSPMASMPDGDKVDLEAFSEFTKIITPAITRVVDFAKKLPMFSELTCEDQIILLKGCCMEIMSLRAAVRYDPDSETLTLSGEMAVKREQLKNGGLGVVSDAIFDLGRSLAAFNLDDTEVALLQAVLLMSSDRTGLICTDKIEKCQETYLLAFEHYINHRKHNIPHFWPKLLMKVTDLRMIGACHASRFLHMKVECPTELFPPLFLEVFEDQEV
Chain of zebrafish Thyroid Hormone Receptor alpha (TRa), thraa (gene 30670) (Q98867 whole entry, looked up, the tested form may be a part): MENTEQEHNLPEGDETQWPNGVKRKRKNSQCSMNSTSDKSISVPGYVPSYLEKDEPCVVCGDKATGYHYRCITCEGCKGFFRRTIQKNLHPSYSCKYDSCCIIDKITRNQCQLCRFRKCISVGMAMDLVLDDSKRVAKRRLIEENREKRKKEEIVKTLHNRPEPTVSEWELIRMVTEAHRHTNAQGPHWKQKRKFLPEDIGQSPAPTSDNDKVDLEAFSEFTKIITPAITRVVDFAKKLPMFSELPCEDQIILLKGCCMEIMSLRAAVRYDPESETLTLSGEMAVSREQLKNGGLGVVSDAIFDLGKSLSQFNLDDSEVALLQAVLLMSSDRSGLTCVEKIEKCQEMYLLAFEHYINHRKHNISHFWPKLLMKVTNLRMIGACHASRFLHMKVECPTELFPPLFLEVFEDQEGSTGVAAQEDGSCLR
Chain of human Thyroid hormone Receptor beta (TRb), THRB (gene 7068) (P10828 whole entry, looked up, the tested form may be a part): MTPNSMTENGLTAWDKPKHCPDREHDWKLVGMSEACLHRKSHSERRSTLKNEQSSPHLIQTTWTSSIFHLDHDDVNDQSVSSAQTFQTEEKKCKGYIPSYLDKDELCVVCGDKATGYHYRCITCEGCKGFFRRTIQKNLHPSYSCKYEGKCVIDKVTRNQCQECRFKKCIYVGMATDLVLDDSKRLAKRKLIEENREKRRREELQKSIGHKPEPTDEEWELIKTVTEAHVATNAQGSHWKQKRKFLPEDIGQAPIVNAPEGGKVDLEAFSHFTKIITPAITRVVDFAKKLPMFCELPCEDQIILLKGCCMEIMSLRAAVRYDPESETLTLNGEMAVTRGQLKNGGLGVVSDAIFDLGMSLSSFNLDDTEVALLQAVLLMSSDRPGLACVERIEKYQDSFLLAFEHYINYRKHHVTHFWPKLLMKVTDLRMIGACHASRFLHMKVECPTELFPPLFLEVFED
Chain of human Thyroid hormone Receptor alpha (TRa), THRA (gene 7067) (P10827 whole entry, looked up, the tested form may be a part): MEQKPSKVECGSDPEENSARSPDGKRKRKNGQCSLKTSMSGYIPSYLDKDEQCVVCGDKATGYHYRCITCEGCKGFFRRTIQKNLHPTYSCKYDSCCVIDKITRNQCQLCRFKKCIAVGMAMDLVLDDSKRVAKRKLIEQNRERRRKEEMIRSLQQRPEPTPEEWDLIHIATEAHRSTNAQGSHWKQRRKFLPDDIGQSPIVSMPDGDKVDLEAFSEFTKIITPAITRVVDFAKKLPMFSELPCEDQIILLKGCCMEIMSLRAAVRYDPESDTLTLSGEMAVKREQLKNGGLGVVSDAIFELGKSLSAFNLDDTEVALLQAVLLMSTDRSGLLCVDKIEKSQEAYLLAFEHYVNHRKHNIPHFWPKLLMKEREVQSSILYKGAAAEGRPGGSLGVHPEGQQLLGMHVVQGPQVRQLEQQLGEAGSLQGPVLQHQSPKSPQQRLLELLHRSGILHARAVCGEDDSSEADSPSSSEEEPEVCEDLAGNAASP
Chain of mouse Peroxisome Proliferator-activated Receptor gamma (PPARg), Pparg (gene 19016) (P37238 whole entry, looked up, the tested form may be a part): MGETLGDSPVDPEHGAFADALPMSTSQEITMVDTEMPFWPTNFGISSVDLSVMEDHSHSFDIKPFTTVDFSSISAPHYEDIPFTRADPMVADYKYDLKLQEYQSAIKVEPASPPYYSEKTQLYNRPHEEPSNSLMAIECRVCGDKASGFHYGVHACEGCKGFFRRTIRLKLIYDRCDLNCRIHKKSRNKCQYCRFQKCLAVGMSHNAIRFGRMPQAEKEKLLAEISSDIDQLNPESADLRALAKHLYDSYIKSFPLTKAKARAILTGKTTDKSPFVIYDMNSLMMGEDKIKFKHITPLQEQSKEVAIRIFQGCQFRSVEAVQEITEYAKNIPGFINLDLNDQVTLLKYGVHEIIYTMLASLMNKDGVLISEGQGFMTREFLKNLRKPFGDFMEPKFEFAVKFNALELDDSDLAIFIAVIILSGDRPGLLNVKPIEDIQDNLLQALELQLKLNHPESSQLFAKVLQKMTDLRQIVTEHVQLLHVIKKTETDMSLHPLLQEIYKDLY
Chain of Nuclear receptor subfamily 1 group I member 2 (Mus musculus) (O54915 whole entry, looked up): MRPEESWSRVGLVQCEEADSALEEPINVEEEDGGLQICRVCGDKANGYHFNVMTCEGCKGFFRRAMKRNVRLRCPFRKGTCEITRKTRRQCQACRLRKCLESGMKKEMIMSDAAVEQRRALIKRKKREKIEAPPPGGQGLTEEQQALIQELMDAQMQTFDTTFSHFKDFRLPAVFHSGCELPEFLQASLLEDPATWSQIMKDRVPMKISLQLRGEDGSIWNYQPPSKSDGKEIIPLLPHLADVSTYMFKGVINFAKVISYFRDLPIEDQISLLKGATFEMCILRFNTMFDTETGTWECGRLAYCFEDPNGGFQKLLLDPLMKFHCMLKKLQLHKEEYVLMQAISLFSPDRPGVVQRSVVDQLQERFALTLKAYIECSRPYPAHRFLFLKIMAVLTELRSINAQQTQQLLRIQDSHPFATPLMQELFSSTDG

**Q.** For `Oc1ccc(Cl)cc1Cc1ccccc1`, which outcome [1] is on record?
**A.** inactive

**Q.** And the AC50 [2]?
**A.** 10.1 µM (active)

**Q.** What about the outcome [3] of the same molecule?
**A.** inactive

**Q.** What about the outcome [4] of the same molecule?
**A.** inactive

**Q.** And the outcome [5]?
**A.** inactive

**Q.** What about the outcome [6] of the same molecule?
**A.** inactive

**Q.** What about the outcome [7] of the same molecule?
**A.** inactive

**Q.** What about the outcome [8] of the same molecule?
**A.** inactive

**Q.** And the outcome [9]?
**A.** inactive

**Q.** What about the outcome [10] of the same molecule?
**A.** inactive

**Q.** Which results are given for `CC1(C)C(C=C(Cl)Cl)C1C(=O)OC(C#N)c1ccc(F)c(Oc2ccccc2)c1` (stereo unspecified)?
**A.** outcome [1]: inactive; AC50 [2]: 9.66 µM (active); AC50 [3]: 0.436 µM (active); outcome [4]: inactive; outcome [5]: inactive; outcome [6]: inactive; outcome [7]: inactive; outcome [8]: inactive; outcome [9]: inactive; outcome [10]: inactive

**Q.** With `CCOCN(C(=O)CCl)c1c(C)cccc1CC` as the molecule, how does the AC50 [2] read?
**A.** 1.89 µM (active)

**Q.** And the AC50 [3]?
**A.** 4 µM (active)

**Q.** What about the outcome [10] of the same molecule?
**A.** inactive

**Q.** With `CCCN(CCC)c1c([N+](=O)[O-])cc(C(F)(F)F)cc1[N+](=O)[O-]` as the molecule, how does the outcome [1] read?
**A.** inactive

**Q.** What about the AC50 [2] of the same molecule?
**A.** 35.1 µM (active)

**Q.** And the AC50 [3]?
**A.** 2.85 µM (active)

**Q.** What about the outcome [6] of the same molecule?
**A.** inactive

**Q.** What about the outcome [7] of the same molecule?
**A.** inactive

**Q.** And the outcome [8]?
**A.** inactive

**Q.** What about the outcome [9] of the same molecule?
**A.** inactive

**Q.** What about the outcome [10] of the same molecule?
**A.** inactive

**Q.** With `O=S(=O)(O)C(F)(F)C(F)(F)C(F)(F)C(F)(F)C(F)(F)C(F)(F)C(F)(F)C(F)(F)F` as the molecule, how does the AC50 [2] read?
**A.** 73.1 µM (active)

**Q.** And the AC50 [3]?
**A.** 57.9 µM (active)

**Q.** And the AC50 [7]?
**A.** 140 µM (active)

**Q.** And the outcome [9]?
**A.** inactive

**Q.** And the AC50 [10]?
**A.** 154 µM (active)

**Q.** What does the source list for `O=S1OCC2C(CO1)C1(Cl)C(Cl)=C(Cl)C2(Cl)C1(Cl)Cl` (stereo unspecified)?
**A.** outcome [2]: inactive; AC50 [3]: 0.512 µM (active); outcome [5]: inactive; outcome [6]: inactive; outcome [7]: inactive; outcome [8]: inactive; outcome [9]: inactive; outcome [10]: inactive

**Q.** With `COP(=S)(OC)Oc1ccc(SC)c(C)c1` as the molecule, how does the outcome [1] read?
**A.** inactive

**Q.** What about the AC50 [2] of the same molecule?
**A.** 41.5 µM (active)

**Q.** And the AC50 [3]?
**A.** 8.91 µM (active)

**Q.** What about the outcome [5] of the same molecule?
**A.** inactive

**Q.** What about the outcome [6] of the same molecule?
**A.** inactive

**Q.** And the outcome [7]?
**A.** inactive

**Q.** And the outcome [8]?
**A.** inactive

**Q.** And the outcome [9]?
**A.** inactive

**Q.** And the outcome [10]?
**A.** inactive

**Q.** With `CCCN(CCOc1c(Cl)cc(Cl)cc1Cl)C(=O)n1ccnc1` as the molecule, how does the outcome [1] read?
**A.** inactive

**Q.** And the AC50 [2]?
**A.** 15.8 µM (active)

**Q.** And the AC50 [3]?
**A.** 0.11 µM (active)

**Q.** What about the outcome [5] of the same molecule?
**A.** inactive

**Q.** What about the outcome [6] of the same molecule?
**A.** inactive

**Q.** What about the outcome [7] of the same molecule?
**A.** inactive

**Q.** And the outcome [8]?
**A.** inactive

**Q.** What about the AC50 [10] of the same molecule?
**A.** 100 µM (active)

**Q.** What does the source list for `Oc1cc(Cl)ccc1Oc1ccc(Cl)cc1Cl`?
**A.** outcome [1]: inactive; AC50 [2]: 11.1 µM (active); AC50 [3]: 14.4 µM (active); outcome [4]: inactive; AC50 [5]: 7.06 µM (active); AC50 [6]: 11.1 µM (active); AC50 [7]: 14 µM (active); outcome [8]: inactive; outcome [9]: inactive; AC50 [10]: 100 µM (active)
